The panel holds about 79,000 compounds, 15% with a hit somewhere; the sample as a whole holds those more often. A number with no mark means an inactive call. Calls of active or inactive are those of the source. Cut-off read from the data, not from the text of the source: active = growth inhibition above about 70%; inactive = the rest.

This test can be described thus: NCI Yeast Anticancer Drug Screen. Data for the CLN2oe strain (AID 163).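 Note: 0% = growth of vehicle-only control cultures.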 Particulars: S. cerevisiae CLN2oe strain, at 100.0 µM, stronger effect = higher value. The gist of the method:
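Values reflect how much compound exposure reduced yeast growth, referenced to vehicle-exposed cells. Assay organism is a strain with a defined genetic change affecting cell-cycle control.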
`CS(=O)(=O)SCc1ccc([N+](=O)[O-])cc1`: the growth inhibition was 97% (active). As for `Cc1csc(=S)n1OC(=O)NC1CCCCC1`, the figure is 100% (active); as for `CCOc1ccc(NC(=O)C2=C(C)NC(C)=C(C(=O)Nc3ccc(OCC)cc3)C2c2cccc([N+](=O)[O-])c2)cc1`, 81% (active); as for `CC(C)(C)N=C(NO)c1ccccc1`, 47%. Regarding `CCCCC/C(=C(\C#N)C(=O)OCC)c1ccccc1`, the growth inhibition was 4%. Consider `O=C(NCCCl)Sc1ccc(Cl)cc1`, for which the growth inhibition was 60%. As for `O=C1Nc2ccc(Br)cc2C1=Nc1ccc2c(c1)OCO2`, the figure is 21%; as for `CCC(C)OC(=O)Nc1ccc(C)c(NC(=O)OC(C)CC)c1` (stereo not drawn), 95% (active); as for `O=C(O)c1cc2ccc(Cl)cc2c(O)c1C1=CCCCC1`, 71% (active).

On to `CN(C)Cc1cc(N=Nc2ccc(Cl)cc2)ccc1OC(=O)c1ccccc1`, for which the growth inhibition was 5%.

Turning to `CN1CCN(C(=O)/C=C/C(=O)c2ccccc2)CC1`, the growth inhibition is 76% (active). Turning to `CCCC/C=C/C(C)(C(=O)OCC)C(=O)OCC`, the growth inhibition was 12%. As for `Cc1nc(-c2cc3cc([N+](=O)[O-])ccc3oc2=O)cs1`, the figure is 81% (active); as for `Cc1nc2ccccc2nc1NNc1ccccc1`, 18%; as for `CN(C)[C@@H]1C(=O)C(C(N)=O)=C(O)[C@@]2(O)C(=O)C3=C(O)c4c(O)cccc4C[C@H]3C[C@@H]12`, 99% (active). In the case of `COc1ccc(NC(=O)CC2SC(=Nc3ccccc3C)NC2=O)c([N+](=O)[O-])c1` (stereo not drawn) it was 16%; in that of `COc1cc(O)c2c(c1O)C(=O)c1cc(C)ncc1C2=O`, 12%.

In the case of `CSc1nnc(SC)nn1`, the growth inhibition was 98% (active).

The record behind these values is PubChem BioAssay (NCI).
